According to the supplement of paper PMC10849652:
Of roughly 8,800 targets only a part is listed; those with a hit were picked by preference. About 0.5% of all pairs of compound and target were hits.

What was measured:
Assay in all cases: log2 fold change, soluble protein after heating vs DMSO (PISA); higher = thermal stabilisation; K562 lysate, 10 uM; active = over 0.2 and 3.5 SD of the protein, either way, in both replicates (recomputed)
[1] = compound: C1=CC=C(C=C1)[C@H](COC2=CC3=C(C=C2)NC(=O)N3)NC(=O)C4=CC=CN(C4=O)CC5=CC(=C(C=C5)F)F
Outline: (§1)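 Pellets of K562 cells were dounce-homogenised in PBS pH 7.4 with 1 mM MgCl2, and the crude extract was held at 1 mg/mL protein for a 30 min treatment with 10 μM compound. Aliquots were heated for 3 min over 48°C-58°C and pooled before NP-40 was added to 0.5% at 4°C. The supernatant from 21,000xg for 90 min was quantified by TMTpro 16plex LC-MS/MS with channel sums equalised. Values are reported from duplicates as log-two fold change in thermal stability relative to solvent controls.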

[2] = compound: CC1=C(SC2=C1C(=N[C@H](C3=NN=C(N32)C)CC(=O)N)C4=CC=C(C=C4)Cl)C
Outline: as §1

[3] = compound: CC1=C2C(=CC=C1)N=C(N(C2=O)C3=CC=CC=C3C)CN4C=NC5=C(N=CN=C54)N
Outline: as §1

[4] = compound: Cc1sc2c(c1C)C(c1ccc(Cl)cc1)=N[C@@H](CC(=O)OC(C)(C)C)c1nnc(C)n1-2
Outline: as §1

[5] = compound: c1ccc([C@@H]2C[C@H]2NC2CCNCC2)cc1
Outline: as §1

Measured: log2 fold change

MICU2 (UniProt Q8IYU8)
inactive: [1] -0.132 | [2] -0.069 | [3] 0.049 | [4] -0.072 | [5] -0.002

MLH1 (UniProt P40692)
inactive: [1] -0.038 | [2] -0.006 | [3] 0.006 | [4] -0.012 | [5] 0.019

KIFC1 (UniProt Q9BW19)
inactive: [1] 0.046 | [2] -0.008 | [3] 0.122 | [4] 0.021 | [5] 0.029

LIMK1 (UniProt P53667)
UniProt P53667, sequence (P53667 whole entry, looked up): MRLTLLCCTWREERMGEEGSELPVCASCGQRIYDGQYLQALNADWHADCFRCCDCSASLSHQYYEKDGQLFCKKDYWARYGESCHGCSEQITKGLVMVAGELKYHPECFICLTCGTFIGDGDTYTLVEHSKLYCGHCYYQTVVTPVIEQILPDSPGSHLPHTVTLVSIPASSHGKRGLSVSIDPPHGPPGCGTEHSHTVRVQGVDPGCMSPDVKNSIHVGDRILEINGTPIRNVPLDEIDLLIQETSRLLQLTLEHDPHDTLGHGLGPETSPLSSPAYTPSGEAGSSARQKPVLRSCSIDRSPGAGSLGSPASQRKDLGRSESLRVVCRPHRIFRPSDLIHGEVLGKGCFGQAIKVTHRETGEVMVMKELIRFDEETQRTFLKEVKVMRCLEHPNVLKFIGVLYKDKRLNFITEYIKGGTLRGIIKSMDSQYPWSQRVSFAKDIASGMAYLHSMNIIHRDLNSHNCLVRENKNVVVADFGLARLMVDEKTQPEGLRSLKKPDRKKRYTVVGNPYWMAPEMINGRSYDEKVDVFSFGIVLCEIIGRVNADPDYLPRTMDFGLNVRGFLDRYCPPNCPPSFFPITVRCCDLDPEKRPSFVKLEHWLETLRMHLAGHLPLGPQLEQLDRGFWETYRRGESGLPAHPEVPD
inactive: [1] 0.007 | [2] -0.015 | [3] -0.07 | [4] -0.024 | [5] 0.007

MRPL19 (UniProt P49406)
inactive: [1] 0.017 | [2] -0.064 | [3] 0.011 | [4] -0.065 | [5] 0.019

LETM1 (UniProt O95202)
inactive: [1] 0.006 | [2] -0.017 | [3] 0.002 | [4] 0.042 | [5] -0.053

KIF2A isoform 4 (UniProt O00139)
UniProt O00139, sequence (O00139 whole entry, looked up): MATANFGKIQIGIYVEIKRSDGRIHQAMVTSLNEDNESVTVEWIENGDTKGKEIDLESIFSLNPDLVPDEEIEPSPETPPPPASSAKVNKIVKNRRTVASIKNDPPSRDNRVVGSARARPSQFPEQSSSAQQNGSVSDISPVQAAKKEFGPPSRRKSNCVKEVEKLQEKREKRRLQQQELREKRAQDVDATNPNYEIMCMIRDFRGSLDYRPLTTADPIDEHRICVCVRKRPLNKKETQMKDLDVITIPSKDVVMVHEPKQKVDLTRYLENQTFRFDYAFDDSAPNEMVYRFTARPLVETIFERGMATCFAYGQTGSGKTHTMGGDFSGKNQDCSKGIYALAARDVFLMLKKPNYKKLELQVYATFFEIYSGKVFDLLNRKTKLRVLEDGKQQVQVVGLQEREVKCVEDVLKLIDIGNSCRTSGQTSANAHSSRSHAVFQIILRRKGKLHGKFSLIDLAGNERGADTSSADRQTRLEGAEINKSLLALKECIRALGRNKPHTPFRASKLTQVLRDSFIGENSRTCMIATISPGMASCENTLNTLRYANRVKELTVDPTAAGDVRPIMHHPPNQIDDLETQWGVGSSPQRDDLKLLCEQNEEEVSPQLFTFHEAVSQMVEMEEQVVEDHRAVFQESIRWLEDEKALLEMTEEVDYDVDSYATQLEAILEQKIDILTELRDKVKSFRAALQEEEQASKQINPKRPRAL
inactive: [1] 0.006 | [2] -0.012 | [3] 0.015 | [4] 0.012 | [5] 0.04

LIG4 (UniProt P49917)
inactive: [1] -0.04 | [2] 0.083 | [3] -0.056 | [4] -0.002 | [5] 0.078

MED8 isoform 2 (UniProt Q96G25)
UniProt Q96G25, sequence (Q96G25 whole entry, looked up): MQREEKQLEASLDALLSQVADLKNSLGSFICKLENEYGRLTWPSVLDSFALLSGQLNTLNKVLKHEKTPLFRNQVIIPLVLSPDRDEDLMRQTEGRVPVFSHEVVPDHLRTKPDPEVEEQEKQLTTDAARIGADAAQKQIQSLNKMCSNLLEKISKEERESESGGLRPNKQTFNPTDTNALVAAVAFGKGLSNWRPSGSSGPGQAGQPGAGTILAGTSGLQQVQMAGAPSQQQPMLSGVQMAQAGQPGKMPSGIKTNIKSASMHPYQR
inactive: [1] -0.047 | [2] -0.033 | [3] -0.048 | [4] -0.039 | [5] 0.063

MAP2K1 (UniProt Q02750)
UniProt Q02750, sequence (Q02750 whole entry, looked up): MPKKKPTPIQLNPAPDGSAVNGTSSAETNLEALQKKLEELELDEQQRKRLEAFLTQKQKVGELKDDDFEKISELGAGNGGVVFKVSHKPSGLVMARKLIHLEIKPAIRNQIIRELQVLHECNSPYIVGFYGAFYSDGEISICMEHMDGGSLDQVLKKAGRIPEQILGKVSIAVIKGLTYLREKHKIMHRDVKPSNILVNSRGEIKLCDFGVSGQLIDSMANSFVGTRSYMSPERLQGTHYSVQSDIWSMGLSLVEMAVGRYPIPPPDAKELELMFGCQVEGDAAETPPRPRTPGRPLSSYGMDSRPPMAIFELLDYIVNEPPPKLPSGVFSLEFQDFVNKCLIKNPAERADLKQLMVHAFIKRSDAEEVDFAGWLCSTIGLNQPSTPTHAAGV
inactive: [1] -0.012 | [2] 0.016 | [3] -0.047 | [4] -0.048 | [5] 0.081

MBTPS1 (UniProt Q14703)
active: [1] -0.317
inactive: [2] 0.141 | [3] 0.079 | [4] -0.063 | [5] 0.017

LRWD1 (UniProt Q9UFC0)
inactive: [1] -0.027 | [2] 0.044 | [3] -0.012 | [4] 0.023 | [5] 0.039

MED10 (UniProt Q9BTT4)
UniProt Q9BTT4, sequence (Q9BTT4 whole entry, looked up): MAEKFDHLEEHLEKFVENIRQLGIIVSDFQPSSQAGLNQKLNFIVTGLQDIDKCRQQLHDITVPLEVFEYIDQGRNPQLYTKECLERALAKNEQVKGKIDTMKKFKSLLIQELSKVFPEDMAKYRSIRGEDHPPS
inactive: [1] 0.038 | [2] -0.033 | [3] -0.04 | [4] 0.015 | [5] -0.009

LYRM4 (UniProt Q9HD34)
inactive: [1] -0.03 | [2] 0.074 | [3] 0.077 | [4] 0.006 | [5] 0.004

LLGL1 (UniProt Q15334)
UniProt Q15334, sequence (Q15334 whole entry, looked up): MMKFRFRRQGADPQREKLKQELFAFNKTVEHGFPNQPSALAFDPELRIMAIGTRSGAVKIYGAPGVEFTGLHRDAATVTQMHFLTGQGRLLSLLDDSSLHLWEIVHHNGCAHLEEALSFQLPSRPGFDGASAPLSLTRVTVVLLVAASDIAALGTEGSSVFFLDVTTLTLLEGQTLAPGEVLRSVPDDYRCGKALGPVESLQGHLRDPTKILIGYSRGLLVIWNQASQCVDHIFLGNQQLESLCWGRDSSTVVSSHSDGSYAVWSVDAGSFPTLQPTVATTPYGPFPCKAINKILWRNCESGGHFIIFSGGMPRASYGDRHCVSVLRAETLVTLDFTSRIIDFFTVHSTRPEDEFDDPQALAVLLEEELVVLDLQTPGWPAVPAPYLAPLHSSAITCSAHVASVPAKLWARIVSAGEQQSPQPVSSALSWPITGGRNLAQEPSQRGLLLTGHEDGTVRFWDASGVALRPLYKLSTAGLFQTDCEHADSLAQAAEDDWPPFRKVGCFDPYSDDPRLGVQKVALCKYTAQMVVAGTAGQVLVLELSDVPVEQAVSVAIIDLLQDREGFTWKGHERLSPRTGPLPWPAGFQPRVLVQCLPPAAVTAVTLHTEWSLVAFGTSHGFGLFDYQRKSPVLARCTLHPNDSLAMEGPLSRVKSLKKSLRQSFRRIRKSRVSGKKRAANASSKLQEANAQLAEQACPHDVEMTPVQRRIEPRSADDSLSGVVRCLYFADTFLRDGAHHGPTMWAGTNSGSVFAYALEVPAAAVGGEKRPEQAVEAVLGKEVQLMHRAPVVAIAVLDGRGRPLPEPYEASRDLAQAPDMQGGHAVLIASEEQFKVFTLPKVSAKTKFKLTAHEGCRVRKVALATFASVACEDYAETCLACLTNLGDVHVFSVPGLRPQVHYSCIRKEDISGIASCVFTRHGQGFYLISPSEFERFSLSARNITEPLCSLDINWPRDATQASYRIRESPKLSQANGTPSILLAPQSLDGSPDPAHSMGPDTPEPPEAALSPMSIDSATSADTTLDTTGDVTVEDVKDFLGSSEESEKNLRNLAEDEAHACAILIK
inactive: [1] 0.038 | [2] 0.052 | [3] 0.024 | [4] -0.056 | [5] 0.074

MAT2B (UniProt Q9NZL9)
inactive: [1] -0.008 | [2] 0.014 | [3] -0.044 | [4] -0.003 | [5] -0.002

MIF4GD isoform 3 (UniProt A9UHW6)
UniProt A9UHW6, sequence (A9UHW6 whole entry, looked up): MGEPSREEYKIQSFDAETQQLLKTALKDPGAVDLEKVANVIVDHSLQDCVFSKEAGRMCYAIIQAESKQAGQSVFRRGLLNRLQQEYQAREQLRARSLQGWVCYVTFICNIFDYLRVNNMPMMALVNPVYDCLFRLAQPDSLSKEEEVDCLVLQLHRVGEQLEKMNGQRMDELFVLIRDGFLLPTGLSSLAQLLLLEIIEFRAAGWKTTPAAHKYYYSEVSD
inactive: [1] -0.046 | [2] -0.033 | [3] 0.005 | [4] -0.051 | [5] -0.029

MED12 isoform 2 (UniProt Q93074)
inactive: [1] 0.013 | [2] -0.024 | [3] -0.019 | [4] 0.042 | [5] 0.031

MITD1 (UniProt Q8WV92)
inactive: [1] -0.036 | [2] -0.038 | [3] -0.015 | [4] -0.026 | [5] 0.117

MAP4K2 (UniProt Q12851)
UniProt Q12851, sequence (Q12851 whole entry, looked up): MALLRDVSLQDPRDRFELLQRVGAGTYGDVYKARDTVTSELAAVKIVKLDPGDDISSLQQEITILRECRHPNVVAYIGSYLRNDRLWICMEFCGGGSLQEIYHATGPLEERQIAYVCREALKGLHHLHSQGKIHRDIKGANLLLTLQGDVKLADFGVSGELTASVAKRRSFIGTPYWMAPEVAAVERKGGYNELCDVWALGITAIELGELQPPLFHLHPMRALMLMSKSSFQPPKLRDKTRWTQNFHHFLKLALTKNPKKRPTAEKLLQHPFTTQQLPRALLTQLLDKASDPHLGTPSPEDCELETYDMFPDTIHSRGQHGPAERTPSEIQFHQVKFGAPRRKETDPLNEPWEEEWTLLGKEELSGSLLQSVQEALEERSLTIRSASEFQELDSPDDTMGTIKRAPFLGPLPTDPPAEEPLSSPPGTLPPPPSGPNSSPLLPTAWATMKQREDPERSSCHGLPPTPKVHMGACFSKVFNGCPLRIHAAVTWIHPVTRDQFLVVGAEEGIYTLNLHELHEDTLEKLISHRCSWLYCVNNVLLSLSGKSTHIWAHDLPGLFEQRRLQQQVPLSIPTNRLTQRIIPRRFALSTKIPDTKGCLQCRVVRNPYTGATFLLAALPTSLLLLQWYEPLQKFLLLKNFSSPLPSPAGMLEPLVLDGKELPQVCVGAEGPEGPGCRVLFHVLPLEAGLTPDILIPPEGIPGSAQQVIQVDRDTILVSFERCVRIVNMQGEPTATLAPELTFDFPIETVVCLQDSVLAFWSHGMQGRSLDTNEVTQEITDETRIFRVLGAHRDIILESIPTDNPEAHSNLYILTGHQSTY
inactive: [1] -0.088 | [2] 0.053 | [3] 0.022 | [4] -0.13 | [5] -0.087

MOSPD2 (UniProt Q8NHP6)
inactive: [1] -0.024 | [2] 0.029 | [3] 0.047 | [4] -0.078 | [5] -0.013

LSS (UniProt P48449)
UniProt P48449, sequence (P48449 whole entry, looked up): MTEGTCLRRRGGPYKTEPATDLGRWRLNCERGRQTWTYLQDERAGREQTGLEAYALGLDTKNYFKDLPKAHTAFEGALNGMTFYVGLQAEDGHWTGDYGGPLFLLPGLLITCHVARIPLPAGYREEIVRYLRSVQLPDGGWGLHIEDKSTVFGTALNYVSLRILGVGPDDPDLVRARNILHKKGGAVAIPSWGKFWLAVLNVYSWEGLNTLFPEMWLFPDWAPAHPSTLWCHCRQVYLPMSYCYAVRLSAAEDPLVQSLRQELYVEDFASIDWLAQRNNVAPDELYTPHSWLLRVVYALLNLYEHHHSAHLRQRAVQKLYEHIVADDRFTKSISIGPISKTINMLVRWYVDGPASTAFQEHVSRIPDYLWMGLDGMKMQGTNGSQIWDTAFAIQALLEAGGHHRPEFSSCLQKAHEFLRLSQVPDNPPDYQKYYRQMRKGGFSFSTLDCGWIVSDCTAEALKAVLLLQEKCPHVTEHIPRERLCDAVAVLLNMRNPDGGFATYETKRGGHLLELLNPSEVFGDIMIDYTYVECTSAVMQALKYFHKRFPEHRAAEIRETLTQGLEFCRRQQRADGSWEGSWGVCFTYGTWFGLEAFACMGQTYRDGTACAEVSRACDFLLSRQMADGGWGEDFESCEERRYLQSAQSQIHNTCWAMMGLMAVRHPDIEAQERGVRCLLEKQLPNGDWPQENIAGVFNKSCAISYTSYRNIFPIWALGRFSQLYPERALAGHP
inactive: [1] 0.016 | [2] -0.083 | [3] 0.014 | [4] -0.012 | [5] -0.007

KNL1 (UniProt Q8NG31)
inactive: [1] 0.009 | [2] 0.003 | [3] -0.004 | [4] -0.03 | [5] -0.001

MAP3K4 (UniProt Q9Y6R4)
inactive: [1] 0.012 | [2] -0.079 | [3] -0.001 | [4] -0.03 | [5] -0.008
